Measurements from the supplement of paper PMC11624193, “Coupling cellular drug-target engagement to downstream pharmacology with CeTEAM” (Nature Communications, 2024).
“And” between values parts separate entries of the source, which are not always exact repeats. Identical values can stand only once. Counter-ions that a name gives are not always drawn. Values without a mark were called inactive.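 The calls were made as follows: active = log2 fold change beyond 2 SD from the library mean after excluding viability outliers; inactive = within 2 SD.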

Target: PARP1 L713F-nLuc biosensor (HCT116) (UniProt P09874)
Assay: PARP1 L713F-nLuc/akaLuc ratio relative to DMSO control (biosensor stabilization) (fold change); higher = more PARP1 biosensor stabilization (target engagement / stabilizer), active = hit call of the paper
Details: stock concentration (mM; final µM = stock mM x 1): 10; 24 h

Chain of PARP1 L713F-nLuc biosensor (HCT116) (P09874 whole entry L713F, looked up): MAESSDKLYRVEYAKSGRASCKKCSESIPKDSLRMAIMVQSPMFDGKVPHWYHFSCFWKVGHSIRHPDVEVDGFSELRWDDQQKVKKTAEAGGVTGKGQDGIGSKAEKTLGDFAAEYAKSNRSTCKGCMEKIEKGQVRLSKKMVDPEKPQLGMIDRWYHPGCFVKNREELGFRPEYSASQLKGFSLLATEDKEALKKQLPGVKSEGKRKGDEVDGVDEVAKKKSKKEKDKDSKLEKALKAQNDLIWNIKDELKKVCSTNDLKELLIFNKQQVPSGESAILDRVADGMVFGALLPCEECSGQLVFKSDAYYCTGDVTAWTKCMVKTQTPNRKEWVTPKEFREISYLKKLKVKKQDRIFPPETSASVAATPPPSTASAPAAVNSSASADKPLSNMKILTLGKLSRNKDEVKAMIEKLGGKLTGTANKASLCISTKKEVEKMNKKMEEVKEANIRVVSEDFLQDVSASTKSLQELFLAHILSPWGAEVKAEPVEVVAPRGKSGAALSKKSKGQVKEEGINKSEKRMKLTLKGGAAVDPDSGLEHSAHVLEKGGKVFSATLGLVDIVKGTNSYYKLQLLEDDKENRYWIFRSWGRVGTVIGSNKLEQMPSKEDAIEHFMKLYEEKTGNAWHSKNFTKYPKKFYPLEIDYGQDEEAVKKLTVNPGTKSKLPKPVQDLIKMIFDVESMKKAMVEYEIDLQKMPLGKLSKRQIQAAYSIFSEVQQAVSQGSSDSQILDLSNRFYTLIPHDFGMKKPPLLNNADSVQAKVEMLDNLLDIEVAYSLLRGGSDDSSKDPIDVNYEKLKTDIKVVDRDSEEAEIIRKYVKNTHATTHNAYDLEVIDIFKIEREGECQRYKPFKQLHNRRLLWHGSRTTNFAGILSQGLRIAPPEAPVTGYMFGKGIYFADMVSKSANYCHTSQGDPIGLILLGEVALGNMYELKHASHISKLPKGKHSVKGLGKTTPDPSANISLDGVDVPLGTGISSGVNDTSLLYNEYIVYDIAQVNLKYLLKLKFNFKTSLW

| Structure (SMILES) | PARP1 L713F-nLuc/akaLuc ratio |
| --- | --- |
| CNC(=O)CN1CCC(Oc2cc3c(Nc4cccc(Cl)c4F)ncnc3cc2OC)CC1 [Sapitinib (AZD8931)] | 0.797 |
| C/C(=N\NC(=O)c1cccc(S(=O)(=O)N2CCOCC2)c1)c1cc(Cl)ccc1O | 0.495 |
| CN1CCCN(C(=O)c2cccc(-c3ccc(/C=C4/C(=O)Nc5ccc(Cl)cc54)o3)c2)CC1 | 0.758 |
| O=S(=O)(NCCSSCCNS(=O)(=O)c1cc(Cl)ccc1Cl)c1cc(Cl)ccc1Cl | 1.18 |
| O=C(Nc1ccccc1-c1cn2c(CN3CCNCC3)csc2n1)c1cnc2ccccc2n1 [SRT 1720 (Hydrochloride)] | 1.16 |
| CC(C(=O)Nc1cccc(/N=C/c2c(O)ccc3ccccc23)c1)c1ccccc1 (stereo not drawn) [Salermide] | 0.605 |
| CC(=O)N[C@@H](CCCCN)C(=O)Nc1ccc2c(C)cc(=O)oc2c1 | 0.736 |
| COc1cc2c(NC3CCN(C)CC3)nc(N3CCCN(C)CC3)nc2cc1OCCOCCN(C)C | 1.43 |
| Cc1cc(Nc2nc(CC3(C(=O)O)CCN(C(=O)c4cccc(Cl)c4Cl)CC3)ccc2F)n[nH]1 | 1.6 |
| N#CCNC(=O)c1ccc(-c2ccnc(Nc3ccc(N4CCOCC4)cc3)n2)cc1 [Momelotinib (CYT387)] | 0.585 |
| CNC(=O)c1ccc(N2C(=S)N(c3ccc(C#N)c(C(F)(F)F)c3)C(=O)C2(C)C)cc1F [Enzalutamide (MDV3100)] | 0.993 |
| O=C(Nc1cccnc1)N1CCC(Cc2cccc(Oc3ccc(C(F)(F)F)cn3)c2)CC1 | 0.451 |
| Cc1cc(Nc2nc(N[C@@H](C)c3ncc(F)cn3)ncc2Cl)[nH]n1 | 0.882 |
| O=C(Nc1cc(Cl)cc2c1[nH]c1cnccc12)c1cccnc1 | 0.723 |
| O=C(O)c1ccc(-c2c[nH]c3ncc(-c4ccccc4)cc23)cc1C1CCCC1 | 0.793 |
| NC(=O)/C(=C/n1cnc(-c2cc(C(F)(F)F)cc(C(F)(F)F)c2)n1)c1cncnc1 [Eltanexor (KPT-8602)] | 0.767 |
| NC(=O)c1ccccc1Nc1ccccc1 | 0.795 |
| COc1ccc(COc2cc3oc(=O)c4cc(C(C)O)ccc4c3cc2OC)cc1 (stereo not drawn) [Palomid 529 (P529)] | 0.578 |
| N#CC[C@H](C1CCCC1)n1cc(-c2ncnc3[nH]ccc23)cn1 [Ruxolitinib (phosphate)] | 0.575 |

| Structure (SMILES) | PARP1 L713F-nLuc/akaLuc ratio |
| --- | --- |
| COc1ccc(NC(=O)c2ccc(NC3=C(C)C(=O)CC3)c(Cl)c2)cc1 | 0.879 |
| COc1cc(C(=O)Nc2ccccc2-c2cn3c(CN4CCNCC4)csc3n2)cc(OC)c1OC | 0.569 |
| CCn1c(C(=O)N(C2CC2)C2CC2)cc2c3c(ncn3C)c(Nc3cc(C)n(C)n3)nc21 | 1.01 |
| OC(COc1ccc(C(F)(F)F)cc1)CN(Cc1ccccc1)Cc1ccccc1 (stereo not drawn) | 1.03 |
| O=C(NNS(=O)(=O)c1ccccc1)c1cc(-c2ccnnc2)ccc1F | 1.16 |
| O=C1NC(=O)[C@@H](c2cn3c4c(cccc24)CCC3)[C@@H]1c1c[nH]c2ccccc12 [Tivantinib (ARQ 197)] | 0.773 |
| COc1cccc2c1c(O)c(C(=O)N(C)c1ccc(C(F)(F)F)cc1)c(=O)n2C [Tasquinimod] | 1.12 |
| Nc1nc2cc(CC[C@H]3C[C@@H](n4ccc5c(N)ncnc54)[C@H](O)[C@@H]3O)ccc2cc1Br | 0.465 |
| COC1CCN(C(=O)c2cc(Cc3n[nH]c(=O)c4ccccc34)ccc2F)CC1 | 7.52 (active) |
| CCCS(=O)(=O)Nc1ccc(F)c(C(=O)c2c[nH]c3ncc(-c4ccc(Cl)cc4)cc23)c1F [Vemurafenib (PLX4032, RG7204)] | 0.608 |
| CC(C)(O)CNc1nc(Nc2ccnc(C(F)(F)F)c2)nc(-c2cccc(C(F)(F)F)n2)n1 [Enasidenib (AG-221)] | 1.96 |
| CC1=C(C)C(=O)C(C(C)(C)CC(=O)N(CCCCSC[C@H]2O[C@@H](n3cnc4c(N)ncnc43)[C@H](O)[C@@H]2O)Cc2cccc(-c3ccc(Cl)cc3)c2)=C(C)C1=O | 0.784 |
| C[C@H](Nc1cc(-c2cnn(C)c2)cc(Nc2cnccn2)n1)c1ccc(F)cc1 [Ilginatinib hydrochloride] | 0.281 (active) |
| Cn1nnc2c(C(N)=O)ncn2c1=O [Temozolomide] | 0.833 |
| Cc1nc(Nc2n[nH]c3c2CN(C(=O)N[C@H](CN(C)C)c2ccccc2)C3(C)C)c2sccc2n1 | 5.51 (active) |
| O=C(O)c1ccc(CN2CCC(CN[C@@H]3C[C@H]3c3ccccc3)CC2)cc1 | 0.815 and 0.79 and 0.987 |
| O=C(O)c1ccc(Nc2ncc3c(n2)-c2ccc(Cl)cc2C(c2c(F)cccc2F)=NC3)cc1 | 1.87 |
| Cc1cccc(CC(=O)N2CCc3c2ccc(-c2cn(C)c4ncnc(N)c24)c3F)n1 | 1.05 |
| O=C([C@@H](Cc1cccc(C(F)(F)F)c1)NS(=O)(=O)c1cc(F)c2c(c1)CCNC2)N1CCCC1 [PFI-2 (hydrochloride)] | 0.92 |
